Laboratory results: PubChem BioAssay AID588335 (The Scripps Research Institute Molecular Screening Center, 2011)
In all, about 360,000 compounds went through this assay and about 4,500 (1.2%) were called active. Cut-off read from the data, not from the text of the source: active = inhibition above about 30%; inactive = the rest. What follows is part of a selection rich in actives, with near analogues and random picks from the rest.

assay: GDH-TPI coupling enzyme inhibitors, primary screen, artefact control for M. tuberculosis FBA inhibitor project, biochemical, absorbance, full deck (AID 588335); conditions: GDH-TPI coupled enzyme counterscreen, NADH absorbance; at 4.8 µM; active compounds read high;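 note: 0% = DMSO wells and 100% = wells lacking the enzyme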

Compound | inhibition
Cc1cc(OCCCC(=O)NCCN2C(=O)S/C(=C\c3cccnc3)C2=O)ccc1Cl | 11.2% (inactive)
COc1cc(/C=N/NC(=O)c2cc(-c3ccccc3C)nc3ccccc23)cc(OC)c1O | 76.5% (active)
CC(C)=CCCC(C)CN1CCC(n2nccc2NC(=O)c2ccccc2)CC1 (configuration not stated) | -14.4% (inactive)
O=C(Cc1ccccc1)Nc1cccc(C(=O)N/N=C/c2ccco2)c1 | 12.2% (inactive)
O=C(NCC(=O)N1CCCCCCC1)c1ccccc1Cl | 9.24% (inactive)
CCn1c(NC(=O)c2nn(C)cc2Br)nc2ccccc21 | 6.37% (inactive)
CC(C)(C)C1CCC(OC(=O)CCC(=O)Nc2ccccc2)CC1 (configuration not stated) | -9.56% (inactive)
Cc1nc2ccc(S(=O)(=O)N(C)CC(=O)NC(C)c3ccccc3)cc2s1 (configuration not stated) | 14.8% (inactive)
CCOc1ccc2[nH]c(C(=O)N/N=C/c3cccc(OC)c3OC)cc2c1 | 42.1% (active)
CN1CCN(C(=O)CCc2ncc(C(F)(F)F)cc2Cl)CC1 | -4.79% (inactive)
O=C(CCNC(=O)c1ccccc1)NN=Cc1ccc(Br)o1 | 8.77% (inactive)
COc1ccc(-c2cc(C(=O)NC(Cc3c[nH]c4ccccc34)C(=O)O)c(C)o2)cc1OC (configuration not stated) | 1.44% (inactive)
CCN(/N=C/c1ccc(N(C)C)cc1)c1nc2ccccc2[nH]1 | 31.3% (active)
Cc1ccc(N2C(=O)C3C4C=CC(CC4)C3C2=O)cc1Cl (configuration not stated) | 0% (inactive)
Cc1c(/C=N/N2C(=O)C3C4C=CC(C4)C3C2=O)c2ccccc2n1C (configuration not stated) | 21.5% (inactive)
Cc1cc(/C=N/Nc2ccc([N+](=O)[O-])cn2)c(C)n1-c1cccc(C(=O)O)c1 | 38% (active)
O=C(CCS(=O)(=O)c1cccc2nsnc12)N1CCN(c2ccccc2F)CC1 | 19.6% (inactive)
C[C@H]1Cn2cnc(C(=O)N[C@@H](Cc3c[nH]c4ccccc34)C(=O)OC(C)(C)C)c2C(=O)N1 | 7.22% (inactive)
COc1ccc2sc(-c3ccc(N(C)C)cc3)c(-c3ccc4cc[nH]c4c3)c2c1 | 33.5% (active)
COc1ccc(/C=N/Nc2nc3ccccc3o2)cc1OC | 44.1% (active)
COc1cc2c(cc1OC)/C(=C/C(=O)c1ccc(NC(C)=O)cc1)NCC2 | 14% (inactive)
O=C(COC(=O)CCC(=O)c1cccs1)NCc1ccco1 | 5.96% (inactive)
Cc1ccc(S(=O)(=O)Nc2nc(C)cc(N/N=C/c3ccc(O)cc3)n2)cc1 | 31.1% (active)

Compound | inhibition
CNC(=O)c1csc(Cc2c(Cl)sc3ccc(Cl)cc23)n1 | -5.66% (inactive)
CCOc1ccccc1/C=N/Nc1nc2ccccc2o1 | 8.78% (inactive)
Cc1nnc(SCc2cccc(Cl)c2)n(N)c1=O | -5.68% (inactive)
Cc1ccc(/C=N/NC(=O)COc2ccccc2-c2ccccc2)cc1 | 5.68% (inactive)
Cn1c(=O)n(C)c2cc(CNc3ccc(N4CCOCC4)c(C(=O)O)c3)ccc21 | 8.39% (inactive)
Cc1ccc(S(=O)(=O)NCc2cn3ccsc3n2)c(C)c1 | 7.83% (inactive)
CCOC(=O)c1c(C(C#N)C#N)cc(C)nc1C | 34.7% (active)
CC(C)CC1(C(=O)NCc2ccccn2)C=CCN1C(=O)c1ccccc1 (configuration not stated) | 1.72% (inactive)
Cn1c(NC(=O)c2ccccc2)nc2ccccc21 | 41.4% (active)
COc1ccc(CCC(=O)Nc2ccc(Cl)c(S(=O)(=O)N3CCOCC3)c2)cc1OC | 5.73% (inactive)
COCCN1C(=O)C(=O)/C(=C(/O)c2ccc(S(=O)(=O)N3CCOCC3)cc2)C1c1ccc(OC)c(OC)c1 (configuration not stated) | 9.09% (inactive)
CCCn1c(=S)[nH]c2ccc(C(F)(F)F)cc21 | 2.44% (inactive)
CCOC(=O)c1ccn(-c2nc(-c3ccco3)cc(C(F)(F)F)n2)n1 | 35.1% (active)
CCn1ccnc1CNC(=O)CC1C(=O)NCCN1CCCc1ccccc1 (configuration not stated) | 1.04% (inactive)
CCCCSc1[nH]c(=O)c(C(=O)OCC)cc1C#N | 36.1% (active)
CN1CCN(C(=O)c2ccc(-c3ccc(Br)cc3)o2)CC1 | 3.5% (inactive)
O=C(CC1SC(N2CCOCC2)=NC1=O)Nc1ccccc1F (configuration not stated) | 10.5% (inactive)
COc1ccc(C(=O)N2CCN(c3ncccn3)CC2)cc1S(=O)(=O)N1CCOCC1 | 3.64% (inactive)
Cc1ccc(Cl)cc1NC(=S)N(CCN(C)C)Cc1cccs1 | -1.86% (inactive)
O=c1[nH]c(=S)n(C2CC2)c(O)c1/C=N/N1CCOCC1 | 16.2% (inactive)
C/C(=N\NC(=O)c1cccc(N2CCCC2=O)c1)c1ccc(N)cc1 | 5.43% (inactive)
Cc1cccc(N2CCN(C(=O)CCS(=O)(=O)c3ccc4c(c3)NC(=O)C(C)S4)CC2)c1C (configuration not stated) | -2.95% (inactive)
CCSc1nc2c(c(=O)[nH]1)C(c1cccnc1)C(C(=O)OC(C)C)=C(C)N2 (configuration not stated) | 0.91% (inactive)

Compound | inhibition
Cn1c(SCC(=O)Nc2ccc(Cl)cc2)nc(O)cc1=O | 4.39% (inactive)
CCN(CC)CC(=O)Nc1nn(-c2ccccc2)nc1C(N)=O | -4.59% (inactive)
O=C(NCCN1CCN(Cc2ccccc2)CC1)c1cc2c(=O)[nH]c3ccccc3c2s1 | 24.2% (inactive)
C=CCCC(=O)Nc1nc(C)c(-c2csc(Nc3ccc(Cl)cc3)n2)s1 | 16.8% (inactive)
CN(C(=O)COC(=O)c1cc(=O)[nH]c2ccccc12)C1CCCCC1 | 10.5% (inactive)
COc1ccc(CC2c3cc(OC)c(OC)cc3CC[N+]2(C)CCC(=O)OCCCCCOC(=O)CC[N+]2(C)CCc3cc(OC)c(OC)cc3C2Cc2ccc(OC)c(OC)c2)cc1OC (configuration not stated) | -11.1% (inactive)
O=C(Cc1ccccn1)c1ccc(O)cc1O | 33.6% (active)
Cc1cccc2nc(CNc3ccc(F)cc3)cn12 | 10.8% (inactive)
COc1ccc(Cn2cc(CN3CCS(=O)(=O)N(Cc4ccc(-c5cccc(Cl)c5)cc4)C(C)C3=O)nn2)cc1 (configuration not stated) | 12.3% (inactive)
O=C(COc1ccc2oc3c(c2c1)CCCC3)Nc1ccccn1 | -3.77% (inactive)
COc1ccc(Cl)cc1C(=O)NNC(=S)NC(=O)/C=C/c1ccco1 | 5.35% (inactive)
CCOC(=O)c1ccccc1NS(=O)(=O)c1c(C)nc2sccn2c1=O | 15% (inactive)
CC1(C)CC(=O)C2=C(C1)NCN(CCCN1CCOCC1)C2 | 6.39% (inactive)
Cc1nc(Cl)cc(N/N=C/c2ccccc2)n1 | 39.2% (active)
CC/C(=N\NC(=O)c1ccccc1Cl)c1ccc(Br)s1 | 16.7% (inactive)
Nc1ncnc(Nc2cccc(Cl)c2Cl)n1 | 6.09% (inactive)
COC(=O)N/N=C/c1c[n+]([O-])c2ccccc2[n+]1[O-] | 32.6% (active)
O=C(N/N=C/c1ccc(O)cc1)/C(=C/c1ccc([N+](=O)[O-])cc1)NC(=O)c1ccccc1 | 39% (active)
COc1ccc(CN(C)C(C)C(=O)NC2CCCc3ccccc32)cc1 (configuration not stated) | -4.42% (inactive)
CC(Sc1nc2cc(Cl)ccc2s1)C(=O)Nc1ccc2c(c1)OCO2 (configuration not stated) | 5.49% (inactive)
O=C(NNc1ccccc1Cl)C(O)(c1cccc(C(F)(F)F)c1)c1cccc(C(F)(F)F)c1 | 10.2% (inactive)
O=C(O)CCn1c(SCc2cc(=O)n3ccccc3n2)nc2ccsc2c1=O | 7.77% (inactive)
Cn1c(=O)c2c(-c3cccc(Br)c3)c(C#N)c(N)nc2n(C)c1=O | 32.1% (active)

Compound | inhibition
CCCCOc1ccc(Cl)cc1CSc1nncn1N | -8.67% (inactive)
O=C(CNC(=O)c1ccc(Br)o1)NCC1CCCO1 (configuration not stated) | -4.74% (inactive)
CCOC(=O)c1sc(NC(=O)CSc2n[nH]c(CC)n2)nc1C | -0.63% (inactive)
CCc1ccc(Nc2ncc3c(n2)CC(c2ccco2)CC3=O)cc1 (configuration not stated) | 37.7% (active)
CC(=O)c1cnc(-c2ccccc2)s1 | 10.1% (inactive)
COc1ccc2c(c1)CCc1cn3ncc(C#N)c3nc1-2 | 2.17% (inactive)
COC(=O)c1cccc(NC(=O)CSc2nc(C)cc(=O)[nH]2)c1 | -11.5% (inactive)
CC1(c2ccccc2)NC(=O)N(CC(=O)N2CC(=O)Nc3ccccc32)C1=O (configuration not stated) | -7.8% (inactive)
CSc1ccc(/C=C2\NC(=O)NC2=O)cc1 | 27.3% (inactive)
CCC(C)Sc1nc2c(cnn2-c2ccc(F)cc2)c(=O)[nH]1 (configuration not stated) | 8.15% (inactive)
COc1ccc(C(=O)COC(=O)c2nn(C)c(=O)c3ccccc23)c(OC)c1 | -0.9% (inactive)
CCN(CC)C(=O)c1sc(NC(=O)c2ccco2)c(C#N)c1C | 33.3% (active)
COc1ccc(-c2noc(C(C)NS(=O)(=O)c3ccc(NC(C)=O)cc3)n2)cc1 (configuration not stated) | -8.81% (inactive)
CC(C=Cc1ccccc1)=NNS(=O)(=O)c1ccc([N+](=O)[O-])cc1 | 25.4% (inactive)
CCC1=C(OC(=O)N(CC)CC)N2C(=O)OC(=NCC3CC3)[C@]2(C)[C@H]2C1=CC[C@H]1C(=O)N(CC(=O)OC)C(=O)[C@H]12 | 9.36% (inactive)
CCOC(=O)c1sc(NC(=O)c2sc(C)nc2C)nc1C | 34.6% (active)
OC(c1ccccc1)c1nc(-c2cnc3ccccc3c2)cs1 (configuration not stated) | -3.54% (inactive)
COc1ccc(/C=C2\N=C3CCCN3C2=O)cc1 | 45.7% (active)
CCNC(=S)N(CCN(CC)CC)Cc1cc2cc3c(cc2[nH]c1=O)OCCO3 | 27.9% (inactive)
O=c1oc2c(CN3CCCCC3)c(O)ccc2c2c1CCCCC2 | 30.6% (active)
O=C(CCn1c(=S)[nH]c2cc3c(cc2c1=O)OCO3)NCc1ccc(Cl)cc1 | 20.7% (inactive)
O=C(NCCCn1ccnc1)/C(=C\c1ccccc1F)NC(=O)c1ccccc1 | -0.75% (inactive)
CCc1nnc(NC(=O)[C@@H](NC(=O)c2cccc(C)c2)C(C)C)s1 | -6.25% (inactive)
